Measured values from PubChem BioAssay AID1159580 (chemical genetic matrix, 2015).
Screen size: about 5,500 compounds; about 2,000 (36%) were called active. Not shown: some 18% with an inconclusive outcome. Rule as the data show it: active = normalized growth mostly below about 0.91 (no sharp cut-off); inconclusive = no clear call, values can overlap the other calls; inactive = mostly above about 0.92. The list shows a part of the results.

Assay: chemical genetic growth profiling, strain panel (AID 1159580);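 also: tested at 20 µM; growth read once vehicle control cultures reached saturation at 30 °C; 1 = growth at the plate median or of vehicle wells; lower values mean less growth of the strain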
Settings: S. cerevisiae deletion strains, growth OD
[1] = locus YAL040C, strain CLN3, stronger effect = lower value
[2] = locus YDR363W, strain ESC2, stronger effect = lower value
[3] = locus YER002W, strain NOP16, stronger effect = lower value
[4] = locus YJR075W, strain HOC1, stronger effect = lower value
[5] = locus YNL175C, strain NOP13, stronger effect = lower value
[6] = locus YNL197C, strain WHI3, stronger effect = lower value
[7] = locus YNL224C, strain SQS1, stronger effect = lower value
[8] = locus YOR083W, strain WHI5 (second series), stronger effect = lower value

Measured: normalized growth

CC(=O)/C(C)=N\O
inactive: [1] 0.972 | locus YDR150W, strain NUM1, stronger effect = lower value 0.972 | [2] 1.07 | [3] 0.994 | locus YGR078C, strain PAC10, stronger effect = lower value 1 | [4] 0.987 | locus YMR307W, strain GAS1, stronger effect = lower value 1.07 | locus YNL128W, strain TEP1, stronger effect = lower value 0.983 | locus YNL153C, strain GIM3, stronger effect = lower value 0.979 | [5] 0.978 | [6] 1 | [7] 1.01 | locus YNL322C, strain KRE1, stronger effect = lower value 1 | [8] 0.986

CC(=O)C(C)=O
inactive: [1] 1.01 | locus YCL061C, strain MRC1 (second series), stronger effect = lower value 1.01 | [2] 1.03 | [3] 1 | [4] 1.02 | [5] 0.994 | [6] 1.03 | [7] 0.99 | [8] 1.02 | locus YPL055C, strain LGE1, stronger effect = lower value 1.07
